Data as given in PubChem BioAssay AID504444 (National Center for Advancing Translational Sciences (NCATS), 2011).
Hit rate of the full screen: of about 360,000 compounds, about 7,500 (2.1%) were called active. Another 20% or so got no clear call; they are omitted. The call rests on the fitted dose curve; in most records, active means well fitted inhibition curve with a large enough effect; inconclusive means small, poorly fitted or top-dose-only effect, or effect the other way; inactive means flat fitted curve, though single readings scatter. The list comes from a sample in which actives are over-represented; it also holds similar structures and randomly drawn compounds.

Assay: Nrf2 qHTS screen for inhibitors; further: nearly all actives have a fitted effect of over 60% in size
Settings: A549 ARE-Fluc reporter, luciferase luminescence, 18-24 h; series mostly up to 46 µM; activity change, negative = inhibition: at the top concentration
Summary of the method: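 Cells were seeded and rested 2 h, then exposed to compounds for 18-24 h. CellTiter-Fluor was read first as a viability measure. BugLite was added 15 min before the final luminescent read of ARE-luciferase activity in A549 cells.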
On the % scale 0 is the no-effect control and ±100 the full control effect; potency means the concentration at half of the fitted maximal effect.

Compound	activity change, negative = inhibition	Potency
O=C(/C=C/c1ccccc1)c1ccccc1O		3.66 µM (active)
CCOc1ccc(CCNC(=O)c2cc3c(=O)n(C)c4ccccc4c3n2C)cc1	-11.9% (inactive)	
O=C(Nc1ccn(CCCNCc2ccc3[nH]ccc3c2)c(=O)n1)OCc1ccccc1	-1.64% (inactive)	
CCCCC[C@@H]1C=C(C(=O)O)[C@H](c2ccc(C#N)cc2)N1S(=O)(=O)c1ccc(C)cc1	-19.7% (inactive)	
COc1ccc(S(=O)(=O)N2CCOCC2)cc1NC(=O)Cc1c(F)cccc1Cl	-7.15% (inactive)	
Cc1ccc(Cl)cc1NC(=O)CCC(=O)N1CC(C)Sc2ccccc21 (configuration not stated)	-11.4% (inactive)	
COc1ccc(-c2cc(-c3nc(-c4cc(OC)c(OC)c(OC)c4)no3)[nH]n2)c(OC)c1	-8.11% (inactive)	
O=C(NCC1CCCO1)c1ccc(S(=O)(=O)Nc2ccc(F)cc2)cc1 (configuration not stated)	-17.6% (inactive)	
COc1ccc(C/C(C)=N/NC(=O)c2ccncc2)cc1	9.67% (inactive)	
CC1CCCN(C(=O)Cn2c(=O)oc3cc(S(=O)(=O)N4CCCCC4C)ccc32)C1 (configuration not stated)	-8.33% (inactive)	
O=c1[nH]c(N2CCN(Cc3ccc4c(c3)OCO4)CC2)nc2c1CCCC2	-8.11% (inactive)	
N#CN1CCC(NS(=O)(=O)c2cccc(F)c2)C1 (configuration not stated)	14.3% (inactive)	
S=C(NCC1CCCO1)N1CCN(c2ccc(Cl)c(Cl)c2)CC1 (configuration not stated)		14.6 µM (active)
O=C(C1CCN(S(=O)(=O)c2cccs2)CC1)N1CCCCCC1	19.6% (inactive)	
CCC(=O)N1CCc2cc(S(=O)(=O)NC(C(=O)Nc3ccc(C(C)=O)cc3)C(C)C)ccc21 (configuration not stated)	13.1% (inactive)	
c1ccc(Cn2nnc3c(N4CCCCC4)ncnc32)cc1	4.62% (inactive)	
COc1ccc(/C=C/C(=O)OCC(=O)N2CCN(S(=O)(=O)c3ccc(C)cc3C)CC2)cc1OC	0.413% (inactive)	
O=C(NC1CCCC1)C(=O)c1c[nH]c2ccccc12	19.9% (inactive)	
COc1cc(/C=C/CNC[C@H]2O[C@@H](n3cnc(C(N)=O)n3)[C@H](O)[C@@H]2O)ccc1O	-6.54% (inactive)	
CC(C)(C)c1ccc(S(=O)(=O)Nc2ccc(O)c(Sc3nc4ccccc4s3)c2)cc1	1.33% (inactive)	
CC[C@]12c3[nH]c4ccc(Cl)cc4c3CCN1C(=O)[C@@H](CC(=O)NCCCOC)C[C@@H]2C(=O)N1CCN(C(=O)c2ccco2)CC1	3.05% (inactive)	
COc1ccc2cc(C3=CC(=O)C[C@H](c4ccc5c(c4)OCO5)C3)ccc2c1	-11.8% (inactive)	
COc1ccc(CCN2CC(C(=O)OCC(=O)NCc3ccccc3Cl)CC2=O)cc1OC (configuration not stated)	4.36% (inactive)	
COC(=O)c1c(NC(=O)CCCC(=O)O)sc2c1CCCCC2		5.17 µM (active)
COc1ccc(NC(=O)CNC(=O)Cc2ccccc2)cc1OC	-12.4% (inactive)	
COc1ccc(CCNc2nc(-c3ccc(Cl)cc3)cc(C(F)(F)F)n2)cc1OC	-14.7% [at 9.27 µM] (inactive)	

Compound	activity change, negative = inhibition	Potency
COC(=O)Cn1cc(C(=O)c2cccs2)c2ccccc21	-13.8% (inactive)	
CCn1cc(NC(=O)Nc2ccc(OC)c(OC)c2)c(C(N)=O)n1	3.77% (inactive)	
CC(C)(C)OC(=O)N1CCC(C(=O)Nc2cccc(C(=O)NCCc3ccccc3)c2)CC1	-0.0845% (inactive)	
CC1CCCCN1S(=O)(=O)c1ccc(S(=O)(=O)N(CC(=O)Nc2ccccc2)Cc2cccs2)cc1 (configuration not stated)	-9.35% (inactive)	
Cc1cccc(N2CCN(C3=C(c4ccccc4)C(=O)c4ccccc43)CC2)c1C	-4.19% (inactive)	
CCCCNC(=O)c1ccc2c(c1)NC(=O)C(C(C)C)N2 (configuration not stated)	-6.85% (inactive)	
COc1cccc(/C=N/Nc2ccc(S(=O)(=O)Nc3ccccc3C(=O)O)cc2[N+](=O)[O-])c1O	-6.93% (inactive)	
COc1cccc(CNC(=O)c2ccc3c(c2)N(Cc2ccc(C(F)(F)F)cc2)C(=O)c2ccccc2S3)c1OC	-2.78% (inactive)	
O=C(c1cc(C(=O)N2CCN(c3ccc(F)cc3)CC2)cc([N+](=O)[O-])c1)N1CCN(c2ccc(F)cc2)CC1		18.4 µM (active)
CCCCNS(=O)(=O)c1ccc2nc(SCC(=O)Nc3cc(C)cc(C)c3)[nH]c2c1		13 µM (active)
COc1ccc(C(=O)OCC(=O)c2ccc(C)c(S(=O)(=O)N3CCOCC3)c2)cc1OC		20.6 µM (active)
C=CCNC(=O)c1ccc2nc(-c3ccco3)c(-c3ccco3)nc2c1	-0.251% (inactive)	
CC1CCc2[nH]c3ccc(C(=O)N(C)CC(=O)Nc4cccc(F)c4)cc3c2C1 (configuration not stated)	2.56% (inactive)	
O=[S+]([O-])(c1ccc2c(c1)OCCO2)N1CCN([S+](=O)([O-])c2c(Cl)cc(Cl)cc2Br)CC1	4.14% (inactive)	
O=C(N/N=C/c1cccnc1)c1ccc(NC(=O)c2ccc(F)cc2)cc1	-14.3% (inactive)	
CC(C)=C1SC(N2CCN(c3cccc(C)c3)CC2)=NC1=O		23.1 µM (active)
COC(=O)[C@]1(Cc2ccccc2)N[C@H](CN(C)S(=O)(=O)c2ccc(OC(F)(F)F)cc2)[C@@H]2C(=O)N(Cc3ccccc3)C(=O)[C@@H]21	1.61% (inactive)	
OC(CN=c1sc2ccccc2n1CC(O)COc1ccccc1)COc1ccccc1 (configuration not stated)		23.1 µM (active)
NC1=NOC(=O)C1C1CCCCC1 (configuration not stated)	-7.5% (inactive)	
Cc1ccc(OCC(=O)NCCCNC(=O)c2cccnc2)cc1C		5.17 µM (active)
Cc1ccc(-c2nc3cccc(C)n3c2Nc2ccc3c(c2)OCCO3)cc1	-3.89% (inactive)	
CC(C)(C)NC(=O)NC(=O)COC(=O)Cc1c(F)cccc1Cl	-0.296% (inactive)	
Cc1c(NC(=O)Cc2ccccc2)cccc1-c1nc2cccnc2s1	7.43% (inactive)	
CCC(C)(C)c1ccc(Oc2ccc(NC(=O)COC(=O)C3=COCCO3)cc2)cc1		8.2 µM (active)
O=C(NCCCN1CCOCC1)c1cn(-c2ccccc2)nc1-c1ccc(F)cc1	-5.73% (inactive)	
O=C1N(Cc2ccccc2)c2ccc(Cl)cc2C1(O)c1c[nH]c2ccccc12 (configuration not stated)	1.03% (inactive)	

Compound	activity change, negative = inhibition	Potency
CCC(=O)Nc1c(S(=O)(=O)c2ccccc2)c2nc3ccccc3nc2n1Cc1ccccc1		14.6 µM (active)
COc1cc2c(cc1OC)C(Cc1cc(OC)c(OC)cc1[N+](=O)[O-])=NCC2	-10.8% (inactive)	
O=C(c1c(F)cccc1Cl)N1CCN(c2ccccn2)CC1	28.8% (inactive)	
COc1ccc(N(C)S(=O)(=O)c2ccc3c(c2)CC(C)N3C(=O)C2CC2)c(OC)c1 (configuration not stated)	-21.9% (inactive)	
Cc1cccc(CSc2nc3ccncc3n2CC(=O)N(C)C2CCCCC2)c1	2.61% (inactive)	
Brc1c(CSc2nncc3ccccc23)nc2ccccn12		8.2 µM (active)
O=C(/C=C/c1ccccc1)N/C(=C/c1ccccc1)C(=O)Nc1ccccc1O	17.7% (inactive)	
CCn1c(CN2CCC(C)CC2)nc2cc(NC(=O)c3ccccc3[N+](=O)[O-])ccc21	-4.26% (inactive)	
Cn1c(=O)c2c(nc(NCCc3ccccc3)n2Cc2ccccc2Br)n(C)c1=O	-3.57% (inactive)	
Oc1c(Cl)cc(Cl)c(Cl)c1Cc1c(O)c(Cl)cc(Cl)c1Cl		14.6 µM (active)
O=C1N[C@@H](c2ccccc2)COC(=O)[C@H](Cc2ccc(F)cc2)C/C=C\C[C@@H]1CC(=O)N(CCO)Cc1ccccc1	-25.7% (inactive)	
CC(C)NC(=O)Nc1cccc2c1O[C@H](CN(C)S(=O)(=O)c1cccs1)[C@@H](C)CN([C@H](C)CO)C2=O	4.9% (inactive)	
CCc1ccnc(NC(=O)Nc2ccc(OCc3ccccc3)cc2)c1	-9.72% (inactive)	
O=C(NNC(=O)c1ccccc1O)c1ccccc1O	-25.8% (inactive)	
CCc1ccc(Oc2coc3cc(O)ccc3c2=O)cc1		7.31 µM (active)
OCCCNc1nccc(-c2cc(Nc3cccc(Cl)c3)ncn2)n1		2.06 µM (active)
COc1ccccc1-c1oc2ccccc2c1C#CCCCCO	2.63% (inactive)	
CCOC(=O)c1c(-c2ccc(OC)cc2)oc2ccc(OCc3ccc(C(=O)OC)cc3)cc12	-9.39% (inactive)	
COc1ccc(CCNC(=O)c2ccc(NC(=O)CC3SC(N4CCCCC4)=NC3=O)cc2)cc1OC (configuration not stated)	-4.44% (inactive)	
Cc1ccc(-c2nc(=N)sn2Cc2ccccc2)cc1	21.2% (inactive)	
C=CCC1(CC=C)CCCN1C(=O)c1cc(COc2ccc(-n3cncn3)cc2)on1		8.2 µM (active)
COc1ccc(CCNC(=O)CSc2nc(-c3ccc(OC)c(OC)c3)ccc2C#N)cc1		18.4 µM (active)
C/C(CC(=O)Nc1ccc(C)cc1C)=N\NC(=O)C(C)C	-7.5% (inactive)	
COc1ccc(-c2nc(CN3CCC(C(=O)NCCN(CC(C)C)CC(C)C)CC3)c(C)o2)cc1OC	1.5% (inactive)	
Cc1nc2c(-c3ccccc3)c(C)[nH]n2c(=O)c1Cl		20.6 µM (active)
CC[N+]1(CC)CC2=Cc3ccccc3CC2C1 (configuration not stated)		23.1 µM (active)

Compound	activity change, negative = inhibition	Potency
Cc1ccc2nc(-c3ccc(O)cc3)c(Nc3ccc4c(c3)OCO4)n2c1	8.81% (inactive)	
O=C(/C=C/c1ccc(F)cc1)Nc1cccc(S(=O)(=O)Nc2cccc(C(F)(F)F)c2)c1	-7.06% (inactive)	
CCN(C[C@H]1N[C@@](CC)(C(=O)OC)[C@H]2C(=O)N(Cc3ccccc3)C(=O)[C@@H]12)S(=O)(=O)c1ccccc1	16.6% (inactive)	
CN(Cc1cnccn1)C(=O)c1cc(COc2cccc(C(F)(F)F)c2)on1	4.98% (inactive)	
CCN(CC)S(=O)(=O)c1ccc(CNC(=O)CN2C(=O)NC3(CCc4ccccc43)C2=O)cc1 (configuration not stated)	-5.28% (inactive)	
C=CC(COCc1ccccc1)N(CC(=O)OC)S(=O)(=O)c1cc(Br)ccc1OC (configuration not stated)	-14.9% (inactive)	
CCCN(CC(=O)Nc1ccccc1C)C(=O)c1cc(=O)[nH]c2ccccc12	11.2% (inactive)	
Cc1ccccc1C(=O)Nc1cc(C)c(O)c(-c2nc3ccccc3o2)c1	6.96% (inactive)	
C/C(=N\OCC(=O)O)c1ccc(Cl)cc1	1.65% (inactive)	
Cc1ccc(/C=C(\C#N)C(=O)Nc2cc(C)ccc2C)cc1	5.62% (inactive)	
CCOC(=O)c1ccc(NC(=S)N2CCN(c3ccccn3)CC2)cc1	2.57% (inactive)	
CCCN(CC(=O)Nc1ccccc1C)C(=O)c1ccc(OCC(=O)N2CCOCC2)c(OCC)c1	1.1% (inactive)	
CCCCCCSc1ccc(-c2nc3ccc(Cl)cn3c2NCc2ccccc2)cc1	6.14% (inactive)	
CCN(CC)CCN(C(=O)c1ccc(S(=O)(=O)N2CCOCC2)cc1)c1nc2cc3c(cc2s1)OCCO3	20.6% (inactive)	
O=C(O)/C=C\C(=O)Nc1ccc(OCc2ccccc2)cc1	18.1% (inactive)	
CSC(=S)N/N=C/c1c[nH]c2ccccc12	3.83% (inactive)	
CNC(=O)c1cccc2nc3ccccc3nc12		5.8 µM (active)
COc1ccc2c(c1)CCc1c(C(=O)Nc3cc(C)ccc3O)noc1-2	10.4% (inactive)	
CCCS(=O)(=O)N1CCC(n2c(C(F)(F)F)nc3cccnc32)CC1	-6.94% (inactive)	
Cc1ccc(C)c(N2CCN(C(=O)Cn3ncc4c(=O)oc5ccc(C)cc5c43)CC2)c1	-1.2% (inactive)	
Cc1c(CN2CC[C@@H](N3CCN(c4ccccn4)CC3)[C@H](O)C2)[nH]c2ccc(F)cc12	-6.24% (inactive)	
N#C/C(=C\C1=C(N2CCOCC2)C(=C\c2ccccc2)/CC1)C(=O)Nc1ccccc1F	-14.6% (inactive)	
Cc1ccc(NC(=O)c2ccc(S(=O)(=O)NCC3CCCO3)cc2)cc1C (configuration not stated)	2.39% (inactive)	
O=S1(=O)N=C(Oc2cccc(Br)c2)c2ccccc21	-1.46% (inactive)	
